Active and inactive are the calls of the source. Rule for the calls: active = hit-call score of the fitted dose curve at least 0.9, where 1 is the maximum; inactive = score below 0.9.
Columns and labels:
[1] = molecular target: Nuclear respiratory factor 1 (Homo sapiens) (UniProt Q16656); experiment: ATG_NRF1_CIS: Attagene CIS-FACTORIAL HepG2 Assay for human Nuclear Respiratory Factor 1 (NRF1) Orphan Gene (AID 2282987); conditions: HepG2 NRF1 cis-element reporter, Attagene multiplex; actives raise or lower the signal
Chain of Nuclear respiratory factor 1 (Homo sapiens) (Q16656 whole entry, looked up): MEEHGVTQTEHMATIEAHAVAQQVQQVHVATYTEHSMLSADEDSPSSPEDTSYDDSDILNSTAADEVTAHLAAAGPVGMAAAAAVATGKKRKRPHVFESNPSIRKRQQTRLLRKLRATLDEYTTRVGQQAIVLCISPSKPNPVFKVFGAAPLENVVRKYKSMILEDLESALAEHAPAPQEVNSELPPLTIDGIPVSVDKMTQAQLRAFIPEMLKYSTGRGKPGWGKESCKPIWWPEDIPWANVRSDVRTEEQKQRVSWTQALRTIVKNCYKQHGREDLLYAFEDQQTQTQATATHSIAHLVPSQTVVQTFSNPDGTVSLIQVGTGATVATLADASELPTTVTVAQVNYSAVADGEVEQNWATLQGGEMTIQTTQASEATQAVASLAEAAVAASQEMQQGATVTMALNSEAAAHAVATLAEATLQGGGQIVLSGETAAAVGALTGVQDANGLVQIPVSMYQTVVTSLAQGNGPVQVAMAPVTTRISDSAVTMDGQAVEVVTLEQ
How it was run: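 Multiplexed cis-reporter assay, HepG2 cells, 24 h treatment. Total RNA → oligo(dT) RT → PCR with reporter-specific primers → 6-FAM primer extension → HpaI cut → CE. Bidirectional fit vs DMSO.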

[2] = ATG_NFI_CIS: Attagene CIS-FACTORIAL HepG2 Assay for human Nuclear Factor I (NFI) (AID 2282989); conditions: HepG2 cis-regulatory reporter, NFI response element transcription; actives raise or lower the signal
How it was run: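 Read-out: reporter mRNA via RT-PCR plus capillary electrophoresis with fluorescence detection. Transiently transfected HepG2 (endogenous TF activity on cis promoters), 24 h compound exposure; gain or loss of signal fitted against DMSO.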

[3] = molecular target: Myc proto-oncogene protein (Homo sapiens) (UniProt P01106); experiment: ATG_Myc_CIS: Attagene CIS-FACTORIAL HepG2 Assay for human Myelocytomatosis (Myc) Proto-Oncogene Transcription Factor (AID 2282990); conditions: HepG2, Attagene cis-reporter transcription factor activity; actives raise or lower the signal
Chain of Myc proto-oncogene protein (Homo sapiens) (P01106 whole entry, looked up, the tested form may be a part): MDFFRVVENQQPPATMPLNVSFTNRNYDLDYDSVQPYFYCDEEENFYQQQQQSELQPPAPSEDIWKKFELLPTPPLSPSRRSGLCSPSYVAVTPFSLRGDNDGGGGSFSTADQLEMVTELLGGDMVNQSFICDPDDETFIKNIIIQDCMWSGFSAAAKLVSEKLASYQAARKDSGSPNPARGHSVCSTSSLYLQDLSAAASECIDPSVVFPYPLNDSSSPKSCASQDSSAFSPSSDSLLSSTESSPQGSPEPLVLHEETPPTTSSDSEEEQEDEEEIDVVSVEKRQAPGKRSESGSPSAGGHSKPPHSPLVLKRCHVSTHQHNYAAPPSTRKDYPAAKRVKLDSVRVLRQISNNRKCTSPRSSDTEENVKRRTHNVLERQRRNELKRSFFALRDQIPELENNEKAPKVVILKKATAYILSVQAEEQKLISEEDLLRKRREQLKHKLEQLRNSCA
How it was run: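 Read-out: fluorescent reporter mRNA fragments resolved by capillary electrophoresis after RT-PCR. Human HepG2 liver cells carried transfected cis-element reporter units and were dosed for 24 h. Gain or loss of signal fitted relative to DMSO baseline.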

[4] = ATG_NRF2_ARE_CIS: Attagene CIS-FACTORIAL HepG2 Assay for human Nuclear Factor Erythroid 2 Related Factor 2 (NFR2) response to Antioxidant Response Elements (ARE) (AID 2282992); conditions: HepG2 Attagene ARE/NRF2 reporter, transcription factor activity; actives raise or lower the signal;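 for AC50: reporter mRNA level measured by RT-PCR and capillary electrophoresis fluorescence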
How it was run: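 Transient MRTU transfection of HepG2; 24 h compound exposure; TriZol RNA, RT with oligo(dT), PCR, 6-FAM primer extension, HpaI cut, CE. Bidirectional fit vs DMSO.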

[5] = ATG_Oct_MLP_CIS: Attagene CIS-FACTORIAL HepG2 Assay for human Octamer-Binding Transcription Factor (Oct) (AID 2282993); conditions: HepG2 Attagene cis-factorial Oct reporter, mRNA; actives raise or lower the signal
How it was run: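 Read-out: reporter mRNA via RT-PCR plus capillary electrophoresis of 6-FAM-labelled fragments. Transiently transfected HepG2, 24 h exposure, endogenous TF activity on cis elements. Gain or loss of signal fitted relative to DMSO.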

[6] = BSK_3C_TissueFactor: BioMAP Diversity Plus: 3C Assay for Tissue Factor Biomarker Activity (AID 2282997); conditions: BioMAP 3C HUVEC, tissue factor biomarker readout; actives raise or lower the signal
How it was run: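 Human vascular primary cells (umbilical vein endothelium) received test chemical; Tissue Factor was determined by ELISA at 24 h, and both gain and loss of signal versus DMSO were fitted.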

[7] = BSK_3C_uPAR: BioMAP Diversity Plus: 3C Assay for Urokinase-type plasminogen activator receptor (uPAR) Biomarker Activity (AID 2282998); conditions: BioMAP 3C HUVEC, uPAR biomarker ELISA; actives raise or lower the signal
How it was run: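 HUVEC primary cells; 24 h post-dose; uPAR by ELISA; gain or loss of signal fitted bidirectionally vs DMSO baseline.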

[8] = BSK_3C_VCAM1: BioMAP Diversity Plus: 3C Assay for Vascular cell adhesion molecule 1 (VCAM1) Biomarker Activity (AID 2282999); conditions: BioMAP 3C HUVEC, VCAM1 ELISA, cytokine-stimulated; actives raise or lower the signal
How it was run: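 Human umbilical vein endothelial cells (3C system), biomarker read by ELISA 24 h after dosing; bidirectional fit against DMSO baseline. Cytotoxicity tracked by SRB total-protein staining in parallel cultures at biomarker time.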

[9] = ATG_NF_kB_CIS: Attagene CIS-FACTORIAL HepG2 Assay for human Nuclear Factor Kappa B (NF-kB) (AID 2282991); conditions: HepG2 Attagene cis-factorial NF-kB reporter mRNA; actives raise or lower the signal
How it was run: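 Transient MRTU transfection of human HepG2 liver cells → 24 h chemical exposure → total RNA, oligo(dT) RT → PCR, 6-FAM primer extension, HpaI digest 2 h 37 C → CE fragment analysis. Bidirectional fitting, DMSO negative control.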

[10] = molecular target: Cellular tumor antigen p53 (Homo sapiens) (UniProt P04637); experiment: ATG_p53_CIS: Attagene CIS-FACTORIAL HepG2 Assay for human p53 Transcription Factor (AID 2282994); conditions: HepG2 p53 cis-element reporter, Attagene mRNA; actives raise or lower the signal
Chain of Cellular tumor antigen p53 (Homo sapiens) (P04637 whole entry, looked up): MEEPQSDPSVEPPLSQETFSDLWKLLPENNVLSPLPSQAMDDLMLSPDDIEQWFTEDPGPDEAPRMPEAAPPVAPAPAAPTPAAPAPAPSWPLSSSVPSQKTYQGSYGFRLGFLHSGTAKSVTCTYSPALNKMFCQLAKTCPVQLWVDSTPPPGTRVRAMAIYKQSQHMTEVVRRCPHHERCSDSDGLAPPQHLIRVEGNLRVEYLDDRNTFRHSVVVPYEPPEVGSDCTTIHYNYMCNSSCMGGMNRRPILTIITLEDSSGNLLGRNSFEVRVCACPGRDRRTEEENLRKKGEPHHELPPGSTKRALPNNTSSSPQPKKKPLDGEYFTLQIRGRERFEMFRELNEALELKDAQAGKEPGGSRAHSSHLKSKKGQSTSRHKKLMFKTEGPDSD
How it was run: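 HepG2, transient MRTU transfection (cis promoter elements, endogenous TFs); 24 h dosing; RNA isolation, RT-PCR, 6-FAM primer extension, HpaI digest, CE fluorescence; bidirectional fit vs DMSO.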

Question: What does the source list for CCCCC(CC)COP(=O)(O)OCC(CC)CCCC (stereo unspecified)?
Answer: outcome [1]: inactive; outcome [2]: inactive; outcome [3]: inactive; AC50 [4]: 26.6 µM (active); outcome [5]: inactive; outcome [6]: inactive; outcome [7]: inactive; outcome [8]: inactive

Question: For OCC(F)(F)C(F)(F)C(F)(F)C(F)F, which outcome [1] is on record?
Answer: inactive

Question: What about the outcome [2] of the same molecule?
Answer: inactive

Question: What about the outcome [3] of the same molecule?
Answer: inactive

Question: What about the outcome [9] of the same molecule?
Answer: inactive

Question: What about the outcome [4] of the same molecule?
Answer: inactive

Question: And the outcome [5]?
Answer: inactive

Question: And the outcome [10]?
Answer: inactive

Question: What about the outcome [6] of the same molecule?
Answer: inactive

Question: And the outcome [7]?
Answer: inactive

Question: What about the outcome [8] of the same molecule?
Answer: inactive

Question: What does the source list for FC(F)(F)C(F)(F)C(F)(F)C(F)(F)C(F)(F)C(F)(F)C(F)(F)I?
Answer: outcome [1]: inactive; outcome [2]: inactive; outcome [3]: inactive; outcome [9]: inactive; outcome [4]: inactive; outcome [5]: inactive; outcome [10]: inactive; outcome [6]: inactive; outcome [7]: inactive; outcome [8]: inactive

Question: For C=CC/C=C/C/C=C/C/C=C/C, which outcome [1] is on record?
Answer: inactive

Question: What about the outcome [2] of the same molecule?
Answer: inactive

Question: And the outcome [3]?
Answer: inactive

Question: And the outcome [9]?
Answer: inactive

Question: And the outcome [4]?
Answer: inactive

Question: What about the outcome [5] of the same molecule?
Answer: inactive

Question: What about the outcome [10] of the same molecule?
Answer: inactive

Question: And the outcome [6]?
Answer: inactive

Question: And the outcome [7]?
Answer: inactive

Question: What about the outcome [8] of the same molecule?
Answer: inactive

Question: Which outcome [1] does the source give for FC(F)(F)C(F)(F)C(F)(F)C(F)(F)C(F)(F)C(F)(F)C(F)(F)C(F)(F)CCS here?
Answer: inactive

Question: And the outcome [2]?
Answer: inactive

Question: And the outcome [3]?
Answer: inactive

Question: And the outcome [9]?
Answer: inactive

Question: What about the outcome [4] of the same molecule?
Answer: inactive

Question: What about the outcome [5] of the same molecule?
Answer: inactive

Question: What about the outcome [10] of the same molecule?
Answer: inactive

Question: What about the outcome [6] of the same molecule?
Answer: inactive

Question: And the outcome [7]?
Answer: inactive

Question: What about the outcome [8] of the same molecule?
Answer: inactive

Question: For O=C(O)C(F)(F)C(F)(F)C(F)(F)C(F)(F)C(F)(F)C(F)(F)C(F)(F)C(F)(F)C(F)(F)C(F)(F)C(F)(F)C(F)(F)F, which outcome [1] is on record?
Answer: inactive

Question: What about the outcome [2] of the same molecule?
Answer: inactive

Question: And the outcome [3]?
Answer: inactive

Question: And the outcome [9]?
Answer: inactive

Question: And the outcome [4]?
Answer: inactive

Question: And the outcome [5]?
Answer: inactive

Question: And the AC50 [10]?
Answer: 143 µM (active)

Question: What about the outcome [6] of the same molecule?
Answer: inactive

Question: What about the outcome [7] of the same molecule?
Answer: inactive

Question: What about the outcome [8] of the same molecule?
Answer: inactive

Question: Which results are given for CCc1c(Br)c(Br)c(Br)c(Br)c1Br?
Answer: outcome [1]: inactive; outcome [2]: inactive; outcome [3]: inactive; outcome [9]: inactive; outcome [4]: inactive; outcome [5]: inactive; outcome [10]: inactive; AC50 [6]: 4.73 µM (active); AC50 [7]: 20 µM (active); outcome [8]: inactive

Question: For CCCCCCCCC(F)(F)C(F)(F)C(F)(F)C(F)(F)C(F)(F)C(F)(F)F, which outcome [1] is on record?
Answer: inactive

Question: What about the AC50 [2] of the same molecule?
Answer: 36 µM (active)

Question: And the outcome [3]?
Answer: inactive

Question: What about the outcome [9] of the same molecule?
Answer: inactive

Question: What about the outcome [4] of the same molecule?
Answer: inactive

Question: And the AC50 [5]?
Answer: 89.3 µM (active)

Question: What about the outcome [10] of the same molecule?
Answer: inactive

Question: What about the outcome [6] of the same molecule?
Answer: inactive

Question: What about the outcome [7] of the same molecule?
Answer: inactive

Question: And the outcome [8]?
Answer: inactive

Question: For O=C(O)C(F)(F)C(F)(F)C(F)(F)F, which outcome [1] is on record?
Answer: inactive

Question: What about the outcome [2] of the same molecule?
Answer: inactive

Question: What about the outcome [3] of the same molecule?
Answer: inactive

Question: What about the outcome [9] of the same molecule?
Answer: inactive

Question: What about the outcome [4] of the same molecule?
Answer: inactive

Question: And the outcome [5]?
Answer: inactive

Question: What about the outcome [10] of the same molecule?
Answer: inactive

Question: What about the outcome [6] of the same molecule?
Answer: inactive

Question: And the outcome [7]?
Answer: inactive

Question: What about the outcome [8] of the same molecule?
Answer: inactive

Question: Which outcome [1] does the source give for FC(F)(F)C(F)(F)C(F)(F)CI here?
Answer: inactive

Question: And the outcome [2]?
Answer: inactive

Question: And the outcome [3]?
Answer: inactive

Question: What about the outcome [9] of the same molecule?
Answer: inactive

Question: And the outcome [4]?
Answer: inactive

Question: And the outcome [5]?
Answer: inactive

Question: And the outcome [10]?
Answer: inactive

Question: What about the outcome [6] of the same molecule?
Answer: inactive

Question: And the outcome [7]?
Answer: inactive

Question: What about the outcome [8] of the same molecule?
Answer: inactive

Question: Which outcome [1] does the source give for CO[Si](OC)(c1ccccc1)c1ccccc1 here?
Answer: inactive

Question: And the outcome [2]?
Answer: inactive

Question: What about the outcome [3] of the same molecule?
Answer: inactive

Question: And the outcome [9]?
Answer: inactive

Question: And the outcome [4]?
Answer: inactive

Question: What about the outcome [5] of the same molecule?
Answer: inactive

Question: And the outcome [10]?
Answer: inactive

Question: What about the outcome [6] of the same molecule?
Answer: inactive

Question: And the AC50 [7]?
Answer: 34.8 µM (active)

Question: And the AC50 [8]?
Answer: 36.7 µM (active)

Question: What does the source list for C1COCCN1?
Answer: outcome [1]: inactive; outcome [2]: inactive; outcome [3]: inactive; outcome [4]: inactive; outcome [5]: inactive; outcome [10]: inactive

Question: Which outcome [1] does the source give for CN(C)Cc1ccccc1O here?
Answer: inactive

Question: What about the outcome [2] of the same molecule?
Answer: inactive

Question: And the outcome [3]?
Answer: inactive

Question: What about the outcome [4] of the same molecule?
Answer: inactive

Question: And the AC50 [5]?
Answer: 179 µM (active)

Question: What about the outcome [10] of the same molecule?
Answer: inactive

Question: For Nc1cc(Cl)c(N)c(Cl)c1, which outcome [1] is on record?
Answer: inactive

Question: What about the outcome [2] of the same molecule?
Answer: inactive

Question: And the outcome [3]?
Answer: inactive

Question: What about the AC50 [4] of the same molecule?
Answer: 9.89 µM (active)

Question: What about the outcome [5] of the same molecule?
Answer: inactive

Question: What about the outcome [10] of the same molecule?
Answer: inactive
